Only a selection was taken, and hits are over-represented in it overall.
AmpC inh no detg: AmpC beta-lactamase inhibition without detergent; Potency, µM (series often up to 57.1 µM), for inactives: at the highest dose activity change, negative = inhibition, usual class: inhibitors; AmpC nitrocefin hydrolysis, absorbance 480 nm, 0.0001% Triton; 330,000 tested, 0.52% active; P00811;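 note: plate controls were no compound for no effect and no enzyme for full effect; nearly all actives have a fitted effect of over 20% in size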
Target sequence (P00811 whole entry, looked up): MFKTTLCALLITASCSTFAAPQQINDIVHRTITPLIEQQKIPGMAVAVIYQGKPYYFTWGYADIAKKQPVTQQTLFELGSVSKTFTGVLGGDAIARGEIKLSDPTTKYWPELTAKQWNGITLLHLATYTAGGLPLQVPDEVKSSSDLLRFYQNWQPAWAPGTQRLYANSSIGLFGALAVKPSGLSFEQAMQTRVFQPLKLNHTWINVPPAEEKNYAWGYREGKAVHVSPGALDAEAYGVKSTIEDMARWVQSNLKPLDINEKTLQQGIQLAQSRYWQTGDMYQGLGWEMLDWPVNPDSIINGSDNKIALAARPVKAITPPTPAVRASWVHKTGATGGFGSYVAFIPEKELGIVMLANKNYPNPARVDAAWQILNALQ
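AmpC (5.3 nM in the dispensed reagent) in 20 mM phosphate pH 7.0 with 0.01% (detergent screen) or 0.0001% Triton X-100 was preincubated with compounds for 15 min at room temperature. Nitrocefin was then added from an 800 uM solution, and hydrolysis was followed at 480 nm.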
AmpC detergent: AmpC beta-lactamase inhibition with detergent present. AmpC hydrolysis of nitrocefin, absorbance 480 nm, 0.01% Triton. Potency, µM (doses to about 114 µM), for inactives: top-dose activity change, negative = inhibition, hits mostly inhibitors. 370,000 tested, 0.041% active. AID 485294;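 note: 0% = no-compound wells and -100% = no-enzyme wells; nearly all actives have a fitted effect of over 25% in size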
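AmpC (5.3 nM in the dispensed reagent) in 20 mM phosphate pH 7.0 with 0.01% (detergent screen) or 0.0001% Triton X-100 was preincubated with compounds for 15 min at room temperature. Nitrocefin was then added from an 800 uM solution, and hydrolysis was followed at 480 nm.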
Starred values were filed as active, the others as inactive; ? = inconclusive; / = no result given. Calls come from the whole dose curve; as a rule, active = well fitted curve in the direction sought with a large enough effect; inconclusive = small, poorly fitted or top-dose-only effect, or another doubt; inactive = no such curve, though single readings can be large; an effect the other way counts as inactive or inconclusive. Potency is the fitted concentration of half-maximal effect.

SMILES	AmpC inh no detg	AmpC detergent
COC(=O)C1=C(C)OC(N)=C(C#N)C1c1cc2cc(C)ccc2nc1Cl (stereo not given)	-37%	?
COc1ccccc1CNC(=O)C(=O)NCC(c1cccs1)S(=O)(=O)c1ccc(F)cc1 (stereo not given)	/	3%
O=C1NC(=S)S/C1=C\C=C\c1ccc([N+](=O)[O-])o1	11µM*	-8%
O=C(COC(=O)Cc1ccc(S(=O)(=O)N2CCCCC2)s1)Nc1ccc2c(c1)OCO2	-55%	?
CC1=NN(c2ccc(C)cc2)C(=O)/C1=C/c1ccc(-c2cc([N+](=O)[O-])ccc2O)o1	16µM*	-11%
COC(=O)CN1C(=O)CC(C)(C)S(=O)c2ccccc21 (stereo not given)	1.3µM*	?
COc1ccc2c(c1)c(C(=O)N/N=C/c1ccc(Br)cc1)c(C)n2C	-20%	7%
Cc1cccc(Cc2cnc(NC(=O)C3Cc4ccc(C)cc4C(=O)O3)s2)c1 (stereo not given)	/	-1%
COCCCNC(=O)C1CCCN(c2nn3cc(-c4ccc(C)cc4)nc3s2)C1 (stereo not given)	/	21%
CCOc1ccc(-c2nnc(-c3ccccc3)n2-c2ccccc2)cc1	5.6µM*	1%
COc1ccc(-n2nc(C(=O)Nc3ccc(Cl)cn3)c3c4ccccc4n(C)c3c2=O)cc1Cl	/	4%
Cc1cc(S(=O)(=O)N2CCN(Cc3noc(CCC(=O)N4CCCCC4)n3)CC2)ccc1F	/	1%
Cc1cc(Nc2cccc(Br)c2)n2c(nc3ccccc32)c1C#N	/	0%
O=C(CNC(=O)C12CC3CC(CC(C3)C1)C2)N/N=C\c1ccco1	-17%	3%
CNC(=O)COC(=O)c1ccc(NC(=O)CC#N)cc1	-14%	1%
C=CCOC(=O)C1=C(C)NC(C)=C(C(=O)OCC=C)C1c1cn(-c2ccccc2)nc1-c1ccco1	16µM*	?
CCCCN(C)S(=O)(=O)c1cc(-c2nnc3c4ccccc4c(C)nn23)ccc1C	/	-2%
COC(=O)c1ccc(NC(=O)c2ccc(NS(=O)(=O)c3cccc4cccnc34)cc2)cc1	-42%	2%
O=C(CNC(=S)NC(=O)c1cccc([N+](=O)[O-])c1)c1ccccc1	13µM*	-8%
CCc1ccc(-c2[nH]nc3nc(-c4cc(OC)ccc4OC)cc(C(=O)O)c23)cc1	/	12%
CCc1ccccc1N1CC(c2nc3ccccc3n2CCC2CCCCC2)CC1=O (stereo not given)	/	-4%
CCOC(=O)C1=C(CN(CC)Cc2ccccc2)NC(=O)NC1c1ccc(OC(C)C)cc1 (stereo not given)	/	7%
Cc1sc2ncn(CC(=O)N(C)c3cccc(C(F)(F)F)c3)c(=O)c2c1S(=O)(=O)N1CCN(c2ncccn2)CC1	/	-8%
Cc1nn(C)c2c1c(C(F)(F)F)cc(=O)n2C(C)C(=O)NCc1ccccc1 (stereo not given)	/	23%
COc1ccc2c(c1)C1(Nc3ccccc3-c3nc4ccccc4n31)C(=O)N2 (stereo not given)	20µM*	-10%
SMILES	AmpC inh no detg	AmpC detergent
Cc1ccc(S(=O)(=O)c2cc3ccccc3oc2=Nc2ccc3c(c2)OCO3)cc1	-13%	5%
CCCC(=O)Nc1nnc(SCc2cc(=O)n3cccc(C)c3n2)s1	/	11%
FC(F)(F)c1ccc(Cl)c(-n2c(-c3ccco3)n[nH]c2=S)c1	-15%	0%
O=C(COC(=O)c1c2c(nc3ccccc13)/C(=C/c1ccco1)CC2)NC1CCCC1	18µM*	-11%
COc1ccc(-c2nc(C#N)c(N3CCCCC3)o2)cc1	8%	-8%
Cc1ccc(/C=C/C(=O)c2cc(Br)ccc2OC(=O)c2ccco2)cc1	-10%	1%
COc1ccccc1NC(=O)CSc1nnc(NC(=O)Nc2ccc(C)cc2)s1	/	1%
O=C(/C=C\NCC(=O)c1ccccc1)c1ccc2ccccc2c1	-44%	1%
CCCCC(Sc1nc2cc3c(cc2c(=O)n1CCCC(=O)NCc1ccc(OC)cc1)OCO3)C(=O)OCC (stereo not given)	/	8%
CCOc1ccc(-c2nnc(SCC(=O)c3ccc(F)cc3)n2-c2ccccc2)cc1	/	1%
COc1cccc(/C=N/NC(=O)c2ccccc2)c1OS(=O)(=O)c1ccccc1	32µM*	-7%
COc1cccc(-c2nc3c(C#N)c[nH]n3c2NC2CCCCC2)c1	/	21%
Cc1nn(-c2ccccc2)c(C)c1/C=N/NC(=O)CSc1nnc(SCc2cccc3ccccc23)s1	2.2µM*	2%
COc1ccc(CCn2c(C)cc(C(=O)COC(=O)c3ccc(NC(=O)CC#N)cc3)c2C)cc1	18µM*	-7%
CCOC(=O)c1cnn(-c2ccc(C(=O)Nc3cc(OC)c(OC)c(OC)c3)cc2)c1N	/	8%
Cc1ccc(Oc2nc3c(c(=O)n(Cc4ccccc4)c(=O)n3C)n2C)cc1C	/	21%
CCOc1cc(CNc2ccc(O)cc2)cc(Br)c1OCc1ccccc1F	4µM*	1%
COc1ccccc1NC(=O)N1CC(=O)Nc2sc3c(c2C1c1ccccc1)CCCC3 (stereo not given)	/	-5%
N#CCC(=O)c1ccccc1Oc1ccc(Cl)cc1	4µM*	?
Cc1ccc(CN2C(=O)C3(SCC(=O)N3c3ccc(C)c(C)c3)c3ccccc32)cc1 (stereo not given)	/	1%
CCN(CC)c1ccc2c(O)cc(=O)oc2c1	25µM*	?
COc1ccc(OC)c(NC(=O)c2c(NCc3ccc(OC)c(OC)c3)sc3c2CCC(C)C3)c1 (stereo not given)	/	5%
CCC(=O)N1CCc2cc(Br)cc(S(=O)(=O)N3CCN(c4ccc(C)cc4)C(C)C3)c21 (stereo not given)	/	6%
COc1ccc(N=C(N(C)C)P(=O)(N(C)C)N(C)C)cc1	28µM*	?
COc1cccc(NC(=O)c2ccc(-c3ccc([N+](=O)[O-])cc3)o2)c1	18µM*	-6%
SMILES	AmpC inh no detg	AmpC detergent
Cc1ccccc1NCc1cccn1-c1nnc(N2CCC(C)CC2)s1	/	-1%
COc1ccccc1NC(=O)Cn1c(=O)c(CNc2ccccc2)cc2cc(OC)c(OC)cc21	/	2%
Cc1ccc(C)c(N2CCN(C(=O)c3cc4ccccc4oc3=O)CC2)c1	53%	-10%
O=C(c1cc2cc3ccc(Cl)cc3nc2o1)N1CCN(c2cccc(Cl)c2)CC1	/	0%
Cc1ccc(NC2=C(NC(=O)c3ccccc3)C(=O)c3ccccc3C2=O)cc1Cl	20µM*	1%
CCOc1ccccc1NC(=O)CSc1nc2c(oc3ccccc32)c(=O)n1-c1ccc(C)c(C)c1	/	-1%
CN(Cc1ccccc1)c1nc2c(c(=O)[nH]c(=O)n2C)n1Cc1ccccc1	99%	?
CCCCNC(=O)c1ccccc1Cl	-9%	-25%
O=C(CCN1C(=O)/C(=C/c2cccs2)SC1=S)Nc1ccc(C(=O)O)c(O)c1	1.3µM*	-4%
COc1cc2c(cc1NC(=O)CSc1ccccc1)oc1ccccc12	-47%	-11%
C/C(=N\NC(N)=S)c1ccc2c(c1)OCCO2	-25%	-5%
COc1ccc(C)cc1NCc1cc(=O)oc2cc(-c3ccccc3)c(O)cc12	3.5µM*	-5%
O=C1C2Sc3[nH]c(=O)sc3C(c3ccccc3)C2C(=O)N1c1ccccc1 (stereo not given)	18µM*	-9%
O=C(NCC(c1cccs1)S(=O)(=O)c1cccs1)c1ccc(Cl)cc1 (stereo not given)	/	-1%
CCn1c(SCC(=O)N2CCN(c3ccccc3)CC2)nc2c(c1=O)SC(C)C2 (stereo not given)	77%	-7%
O=C(CS(=O)(=O)c1ccc(F)cc1)Nc1nccs1	32µM*	?
O=[N+]([O-])c1cccc(NC(=S)N2CCN(S(=O)(=O)c3ccccc3)CC2)c1	22µM*	5%
CCc1ccc(/C=C/C(=O)c2cc(Br)ccc(=O)c2O)cc1	28µM*	-7%
CCc1c(C)sc2c1CCN(Cc1cccc(OC)c1)C2c1ccccc1 (stereo not given)	/	9%

Bioassay records from PubChem.
